ChEMBL document CHEMBL1961873, “Compounds: GSK PKIS; Assays: Nanosyn kinase panel” (2012)

Tests used:
[1] = target: Death-associated protein kinase 1 (Homo sapiens) (UniProt P53355); conditions: at 1 µM;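 also: each value is a mean inhibition figure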
[2] = target: T1, Serine/threonine-protein kinase DCLK2 (Homo sapiens) (UniProt Q8N568); conditions: at 0.1 µM
T1 sequence (whole entry): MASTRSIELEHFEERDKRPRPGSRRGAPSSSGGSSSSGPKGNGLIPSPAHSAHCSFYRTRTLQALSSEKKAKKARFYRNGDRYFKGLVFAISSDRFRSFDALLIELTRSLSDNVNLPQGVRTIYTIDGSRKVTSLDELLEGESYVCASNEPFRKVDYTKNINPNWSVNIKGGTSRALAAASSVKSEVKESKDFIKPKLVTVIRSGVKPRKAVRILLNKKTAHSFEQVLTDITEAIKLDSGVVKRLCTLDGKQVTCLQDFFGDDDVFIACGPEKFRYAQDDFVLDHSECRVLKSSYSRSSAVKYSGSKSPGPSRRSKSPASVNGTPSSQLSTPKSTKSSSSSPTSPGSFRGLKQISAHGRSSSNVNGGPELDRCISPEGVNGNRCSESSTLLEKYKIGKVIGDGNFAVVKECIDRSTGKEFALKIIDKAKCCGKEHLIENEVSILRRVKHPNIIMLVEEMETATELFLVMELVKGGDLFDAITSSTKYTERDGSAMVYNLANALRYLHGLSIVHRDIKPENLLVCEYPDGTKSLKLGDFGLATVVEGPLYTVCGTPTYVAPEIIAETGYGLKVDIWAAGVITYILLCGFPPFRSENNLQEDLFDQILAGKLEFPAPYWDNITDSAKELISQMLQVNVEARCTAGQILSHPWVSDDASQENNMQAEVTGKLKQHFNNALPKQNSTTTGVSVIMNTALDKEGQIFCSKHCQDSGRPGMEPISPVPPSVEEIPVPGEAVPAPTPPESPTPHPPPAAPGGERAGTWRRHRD

[3] = target: T1, Serine/threonine-protein kinase DCLK2 (Homo sapiens); conditions: at 1 µM
[4] = target: MAP kinase-activated protein kinase 2 (Homo sapiens) (UniProt P49137); conditions: at 0.1 µM
[5] = target: MAP kinase-activated protein kinase 2 (Homo sapiens) (UniProt P49137); conditions: at 1 µM
[6] = target: MAP kinase-activated protein kinase 3 (Homo sapiens) (UniProt Q16644); conditions: at 0.1 µM
[7] = target: MAP kinase-activated protein kinase 3 (Homo sapiens) (UniProt Q16644); conditions: at 1 µM
[8] = target: Serine/threonine-protein kinase MARK1 (Homo sapiens) (UniProt Q9P0L2); conditions: at 0.1 µM
[9] = target: Serine/threonine-protein kinase MARK1 (Homo sapiens) (UniProt Q9P0L2); conditions: at 1 µM
[10] = target: MAP/microtubule affinity-regulating kinase 3 (Homo sapiens) (UniProt P27448); conditions: at 0.1 µM
[11] = target: MAP/microtubule affinity-regulating kinase 3 (Homo sapiens) (UniProt P27448); conditions: at 1 µM
[12] = target: T2, MAP/microtubule affinity-regulating kinase 4 (Homo sapiens) (UniProt Q96L34); conditions: at 0.1 µM
T2 sequence (whole entry): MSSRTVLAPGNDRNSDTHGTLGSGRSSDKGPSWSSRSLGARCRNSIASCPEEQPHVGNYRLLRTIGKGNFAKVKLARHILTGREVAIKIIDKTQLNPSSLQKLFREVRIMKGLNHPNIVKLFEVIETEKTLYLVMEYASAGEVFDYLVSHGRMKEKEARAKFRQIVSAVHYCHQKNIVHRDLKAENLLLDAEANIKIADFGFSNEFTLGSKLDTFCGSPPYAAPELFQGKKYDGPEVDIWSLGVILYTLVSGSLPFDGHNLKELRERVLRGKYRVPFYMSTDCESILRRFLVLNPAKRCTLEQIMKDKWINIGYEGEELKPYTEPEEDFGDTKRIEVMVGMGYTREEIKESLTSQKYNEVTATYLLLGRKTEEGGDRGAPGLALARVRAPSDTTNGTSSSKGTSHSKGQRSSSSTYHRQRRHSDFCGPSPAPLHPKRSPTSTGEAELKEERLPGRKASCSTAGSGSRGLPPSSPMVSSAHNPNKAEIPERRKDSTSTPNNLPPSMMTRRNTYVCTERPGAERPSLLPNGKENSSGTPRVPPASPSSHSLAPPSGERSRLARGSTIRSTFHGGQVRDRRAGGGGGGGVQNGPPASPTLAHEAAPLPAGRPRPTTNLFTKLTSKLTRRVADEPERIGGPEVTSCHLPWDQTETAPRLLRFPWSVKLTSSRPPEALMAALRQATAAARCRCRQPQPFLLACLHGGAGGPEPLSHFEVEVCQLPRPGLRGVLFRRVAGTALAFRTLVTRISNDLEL

[13] = target: T2, MAP/microtubule affinity-regulating kinase 4 (Homo sapiens); conditions: at 1 µM
[14] = target: Maternal embryonic leucine zipper kinase (Homo sapiens) (UniProt Q14680); conditions: at 0.1 µM
[15] = target: Maternal embryonic leucine zipper kinase (Homo sapiens) (UniProt Q14680); conditions: at 1 µM
[16] = target: MAP kinase-interacting serine/threonine-protein kinase 1 (Homo sapiens) (UniProt Q9BUB5); conditions: at 0.1 µM
[17] = target: MAP kinase-interacting serine/threonine-protein kinase 1 (Homo sapiens) (UniProt Q9BUB5); conditions: at 1 µM
[18] = target: MAP kinase-interacting serine/threonine-protein kinase 2 (Homo sapiens) (UniProt Q9HBH9); conditions: at 0.1 µM
[19] = target: MAP kinase-interacting serine/threonine-protein kinase 2 (Homo sapiens) (UniProt Q9HBH9); conditions: at 1 µM
[20] = target: Serine/threonine-protein kinase MARK2 (Homo sapiens) (UniProt Q7KZI7); conditions: at 0.1 µM;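 also: mean percent inhibition of PAR-1Balpha kinase activity, reported from the GSK PKIS screen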
Serine/threonine-protein kinase MARK2 (Homo sapiens), sequence (Q7KZI7 whole entry): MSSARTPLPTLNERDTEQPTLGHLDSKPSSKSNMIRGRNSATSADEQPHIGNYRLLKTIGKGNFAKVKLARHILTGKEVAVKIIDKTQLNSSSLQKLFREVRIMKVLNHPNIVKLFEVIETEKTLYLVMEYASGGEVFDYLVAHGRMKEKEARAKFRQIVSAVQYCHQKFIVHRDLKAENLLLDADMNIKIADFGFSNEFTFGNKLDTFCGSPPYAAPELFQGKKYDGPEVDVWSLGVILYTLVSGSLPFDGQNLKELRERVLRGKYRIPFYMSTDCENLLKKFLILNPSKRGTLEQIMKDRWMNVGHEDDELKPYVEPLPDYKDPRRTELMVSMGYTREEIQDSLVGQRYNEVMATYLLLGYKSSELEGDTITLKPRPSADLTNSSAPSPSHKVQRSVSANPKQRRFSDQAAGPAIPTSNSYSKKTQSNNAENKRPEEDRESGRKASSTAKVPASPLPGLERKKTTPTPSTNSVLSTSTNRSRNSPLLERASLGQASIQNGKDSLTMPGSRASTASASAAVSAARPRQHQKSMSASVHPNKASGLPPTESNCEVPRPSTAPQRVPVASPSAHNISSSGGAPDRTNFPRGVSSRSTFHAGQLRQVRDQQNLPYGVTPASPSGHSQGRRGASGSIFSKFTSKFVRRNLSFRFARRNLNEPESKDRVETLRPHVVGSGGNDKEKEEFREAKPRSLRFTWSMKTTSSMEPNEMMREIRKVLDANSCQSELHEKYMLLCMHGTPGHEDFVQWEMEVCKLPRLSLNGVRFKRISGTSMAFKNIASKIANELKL

MAP kinase-activated protein kinase 2 (Homo sapiens), sequence (P49137 whole entry, looked up): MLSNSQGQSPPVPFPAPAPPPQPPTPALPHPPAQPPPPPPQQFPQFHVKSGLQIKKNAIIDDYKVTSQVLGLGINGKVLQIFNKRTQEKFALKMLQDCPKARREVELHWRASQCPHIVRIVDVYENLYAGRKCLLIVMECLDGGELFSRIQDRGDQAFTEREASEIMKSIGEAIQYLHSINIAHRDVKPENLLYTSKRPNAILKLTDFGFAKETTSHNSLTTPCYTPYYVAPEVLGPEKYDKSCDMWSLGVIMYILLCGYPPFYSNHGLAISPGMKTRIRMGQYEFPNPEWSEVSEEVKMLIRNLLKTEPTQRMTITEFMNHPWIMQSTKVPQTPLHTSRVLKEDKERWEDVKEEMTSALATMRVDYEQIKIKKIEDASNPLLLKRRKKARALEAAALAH
MAP/microtubule affinity-regulating kinase 3 (Homo sapiens), sequence (P27448 whole entry, looked up): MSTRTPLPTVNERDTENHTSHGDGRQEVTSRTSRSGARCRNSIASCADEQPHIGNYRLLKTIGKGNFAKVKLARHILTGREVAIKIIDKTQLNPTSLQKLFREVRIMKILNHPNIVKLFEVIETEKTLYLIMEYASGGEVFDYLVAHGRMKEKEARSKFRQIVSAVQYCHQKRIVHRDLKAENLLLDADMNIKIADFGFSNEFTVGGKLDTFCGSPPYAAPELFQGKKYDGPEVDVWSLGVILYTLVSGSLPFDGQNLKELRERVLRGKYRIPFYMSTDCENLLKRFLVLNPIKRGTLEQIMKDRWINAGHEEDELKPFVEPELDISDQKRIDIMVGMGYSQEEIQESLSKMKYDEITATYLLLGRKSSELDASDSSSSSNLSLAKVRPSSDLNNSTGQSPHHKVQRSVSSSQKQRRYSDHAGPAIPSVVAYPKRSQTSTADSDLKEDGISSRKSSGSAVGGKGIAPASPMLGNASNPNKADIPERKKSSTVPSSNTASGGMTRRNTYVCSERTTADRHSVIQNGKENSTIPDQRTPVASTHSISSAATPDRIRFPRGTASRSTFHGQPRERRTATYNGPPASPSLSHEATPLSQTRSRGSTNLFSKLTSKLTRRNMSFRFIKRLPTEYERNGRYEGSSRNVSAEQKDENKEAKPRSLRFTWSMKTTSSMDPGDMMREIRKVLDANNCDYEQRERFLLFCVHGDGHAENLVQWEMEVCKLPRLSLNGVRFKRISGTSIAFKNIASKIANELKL
Maternal embryonic leucine zipper kinase (Homo sapiens), sequence (Q14680 whole entry, looked up): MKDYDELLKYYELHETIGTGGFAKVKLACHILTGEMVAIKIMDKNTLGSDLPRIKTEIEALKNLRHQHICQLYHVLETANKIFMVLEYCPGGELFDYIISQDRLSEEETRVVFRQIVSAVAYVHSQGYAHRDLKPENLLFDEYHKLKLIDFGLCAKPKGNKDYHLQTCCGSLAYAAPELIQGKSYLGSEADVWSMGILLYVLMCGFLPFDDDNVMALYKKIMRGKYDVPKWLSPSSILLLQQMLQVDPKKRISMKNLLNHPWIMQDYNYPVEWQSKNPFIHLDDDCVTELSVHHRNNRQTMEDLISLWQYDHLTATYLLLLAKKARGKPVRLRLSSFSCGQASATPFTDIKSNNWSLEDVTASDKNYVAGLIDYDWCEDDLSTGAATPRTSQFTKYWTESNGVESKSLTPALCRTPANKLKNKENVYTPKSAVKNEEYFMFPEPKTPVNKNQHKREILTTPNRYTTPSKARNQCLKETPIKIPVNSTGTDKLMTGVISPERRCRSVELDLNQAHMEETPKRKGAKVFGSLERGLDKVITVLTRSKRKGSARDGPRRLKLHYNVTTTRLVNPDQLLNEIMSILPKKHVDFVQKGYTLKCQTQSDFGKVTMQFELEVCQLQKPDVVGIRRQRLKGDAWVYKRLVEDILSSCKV
Serine/threonine-protein kinase MARK1 (Homo sapiens), sequence (Q9P0L2 whole entry, looked up): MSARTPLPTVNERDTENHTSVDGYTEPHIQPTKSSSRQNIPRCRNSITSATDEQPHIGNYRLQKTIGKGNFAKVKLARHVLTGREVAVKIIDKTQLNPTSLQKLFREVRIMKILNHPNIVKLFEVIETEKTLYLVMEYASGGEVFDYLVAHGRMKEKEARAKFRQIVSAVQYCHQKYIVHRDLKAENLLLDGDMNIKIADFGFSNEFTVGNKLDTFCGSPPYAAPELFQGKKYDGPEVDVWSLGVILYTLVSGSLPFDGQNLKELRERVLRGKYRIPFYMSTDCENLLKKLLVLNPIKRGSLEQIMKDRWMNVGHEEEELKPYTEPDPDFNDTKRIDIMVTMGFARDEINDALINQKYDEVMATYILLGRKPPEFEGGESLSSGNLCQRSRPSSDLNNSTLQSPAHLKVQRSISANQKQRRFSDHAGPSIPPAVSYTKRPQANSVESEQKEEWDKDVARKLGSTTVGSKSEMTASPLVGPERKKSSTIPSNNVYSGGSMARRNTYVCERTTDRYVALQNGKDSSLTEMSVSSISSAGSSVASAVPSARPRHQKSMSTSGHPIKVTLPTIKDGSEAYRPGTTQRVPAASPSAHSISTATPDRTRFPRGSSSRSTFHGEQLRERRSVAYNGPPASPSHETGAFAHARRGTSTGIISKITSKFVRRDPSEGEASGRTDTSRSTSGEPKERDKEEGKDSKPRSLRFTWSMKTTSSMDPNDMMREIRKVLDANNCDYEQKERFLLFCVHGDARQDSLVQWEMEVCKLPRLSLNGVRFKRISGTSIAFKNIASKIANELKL
MAP kinase-interacting serine/threonine-protein kinase 2 (Homo sapiens), sequence (Q9HBH9 whole entry, looked up): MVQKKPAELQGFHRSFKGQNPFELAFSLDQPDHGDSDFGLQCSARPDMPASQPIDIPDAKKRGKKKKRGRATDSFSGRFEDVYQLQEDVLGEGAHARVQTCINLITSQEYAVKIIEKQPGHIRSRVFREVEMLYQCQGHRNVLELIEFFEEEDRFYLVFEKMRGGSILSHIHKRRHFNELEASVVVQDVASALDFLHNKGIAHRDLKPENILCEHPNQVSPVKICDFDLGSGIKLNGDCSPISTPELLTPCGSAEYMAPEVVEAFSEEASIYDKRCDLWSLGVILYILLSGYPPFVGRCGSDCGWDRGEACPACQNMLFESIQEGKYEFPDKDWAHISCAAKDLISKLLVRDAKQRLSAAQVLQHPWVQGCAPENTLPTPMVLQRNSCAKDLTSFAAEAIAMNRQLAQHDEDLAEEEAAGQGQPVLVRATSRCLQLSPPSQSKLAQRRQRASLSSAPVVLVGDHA
MAP kinase-activated protein kinase 3 (Homo sapiens), sequence (Q16644 whole entry, looked up): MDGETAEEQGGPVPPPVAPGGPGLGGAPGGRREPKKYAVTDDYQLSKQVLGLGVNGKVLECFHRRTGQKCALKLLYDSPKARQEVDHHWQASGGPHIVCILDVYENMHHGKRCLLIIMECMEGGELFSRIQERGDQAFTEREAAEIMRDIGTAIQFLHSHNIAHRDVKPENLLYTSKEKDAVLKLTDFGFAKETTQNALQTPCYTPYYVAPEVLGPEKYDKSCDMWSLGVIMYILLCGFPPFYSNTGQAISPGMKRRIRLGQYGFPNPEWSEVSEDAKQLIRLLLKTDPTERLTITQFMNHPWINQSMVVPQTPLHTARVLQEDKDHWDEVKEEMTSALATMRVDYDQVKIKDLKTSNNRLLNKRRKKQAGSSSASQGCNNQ
MAP kinase-interacting serine/threonine-protein kinase 1 (Homo sapiens), sequence (Q9BUB5 whole entry, looked up): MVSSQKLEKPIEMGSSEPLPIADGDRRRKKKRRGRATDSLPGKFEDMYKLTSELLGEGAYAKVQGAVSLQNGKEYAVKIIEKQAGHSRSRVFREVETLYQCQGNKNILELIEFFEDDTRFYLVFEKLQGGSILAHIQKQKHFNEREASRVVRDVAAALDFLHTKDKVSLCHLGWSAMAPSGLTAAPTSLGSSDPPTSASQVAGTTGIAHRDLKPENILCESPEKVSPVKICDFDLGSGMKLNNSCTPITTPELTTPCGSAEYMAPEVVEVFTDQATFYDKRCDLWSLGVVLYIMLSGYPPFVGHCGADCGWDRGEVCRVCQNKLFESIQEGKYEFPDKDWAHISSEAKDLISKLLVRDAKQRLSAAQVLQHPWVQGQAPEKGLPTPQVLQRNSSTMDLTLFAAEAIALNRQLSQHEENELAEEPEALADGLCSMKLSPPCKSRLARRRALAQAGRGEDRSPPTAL

Structure (SMILES): O=C(Nc1n[nH]c2nc(-c3ccco3)c(Br)cc12)C1CC1
- inhibition [1]: 4.49%
- inhibition [2]: -0.15%
- inhibition [3]: 1.73%
- inhibition [4]: 1.86%
- inhibition [5]: 1.26%
- inhibition [6]: 2.91%
- inhibition [7]: 3.6%
- inhibition [8]: 2.45%
- inhibition [9]: 2.7%
- inhibition [10]: 4.8%
- inhibition [11]: -5.02%
- inhibition [12]: 1.46%
- inhibition [13]: 2.43%
- inhibition [14]: 2.96%
- inhibition [15]: 7.3%
- inhibition [16]: 3.3%
- inhibition [17]: 13.9%
- inhibition [18]: 1.26%
- inhibition [19]: 1.34%
- inhibition [20]: -0.08%

Structure (SMILES): NCc1ccc(-c2nc(-c3ccc(Cl)c(O)c3)c(-c3ccncc3)[nH]2)cc1
- inhibition [1]: 1.16%
- inhibition [2]: 3.34%
- inhibition [3]: 5.14%
- inhibition [4]: -0.41%
- inhibition [5]: -0.56%
- inhibition [6]: 15.5%
- inhibition [7]: 30.9%
- inhibition [8]: 2.03%
- inhibition [9]: 2.6%
- inhibition [10]: 0.33%
- inhibition [11]: 5.09%
- inhibition [12]: 0.06%
- inhibition [13]: 2.57%
- inhibition [14]: 0.75%
- inhibition [15]: -1.02%
- inhibition [16]: -2.18%
- inhibition [17]: 6.58%
- inhibition [18]: 1.14%
- inhibition [19]: 4.8%
- inhibition [20]: -0.38%

Structure (SMILES): CN1CCC(C(=O)Nc2n[nH]c3nnc(-c4ccccc4)cc23)CC1
- inhibition [1]: -2.32%
- inhibition [2]: 0.57%
- inhibition [3]: -0.83%
- inhibition [4]: -0.36%
- inhibition [5]: -0.73%
- inhibition [6]: -1.34%
- inhibition [7]: -1.95%
- inhibition [8]: 4.01%
- inhibition [9]: 5.96%
- inhibition [10]: 3.75%
- inhibition [11]: 4.62%
- inhibition [12]: 2.21%
- inhibition [13]: 3.02%
- inhibition [14]: 3.21%
- inhibition [15]: 5.92%
- inhibition [16]: 6.32%
- inhibition [17]: 13.6%
- inhibition [18]: 2.9%
- inhibition [19]: 8.1%
- inhibition [20]: 1.18%

Structure (SMILES): Fc1cccc(COc2ccc(Nc3ncnc4sc(-c5cccs5)cc34)cc2Cl)c1
- inhibition [1]: -9.5%
- inhibition [2]: -1.25%
- inhibition [3]: 2.62%
- inhibition [4]: -2.05%
- inhibition [5]: -2.63%
- inhibition [6]: -4.76%
- inhibition [7]: -5.22%
- inhibition [8]: 0.88%
- inhibition [9]: 2.73%
- inhibition [10]: 0.02%
- inhibition [11]: 3.4%
- inhibition [12]: 0.59%
- inhibition [13]: 1.48%
- inhibition [14]: 2.25%
- inhibition [15]: 3.16%
- inhibition [16]: 2.11%
- inhibition [17]: 5.61%
- inhibition [18]: 1.36%
- inhibition [19]: 5.08%
- inhibition [20]: 1.15%

Structure (SMILES): CCc1cccc(NC(=O)Nc2ccc(Oc3ccc4nc(NC(=O)OC)[nH]c4c3)cc2)c1
- inhibition [1]: -5.23%
- inhibition [2]: 6.75%
- inhibition [3]: 1.42%
- inhibition [4]: -0.49%
- inhibition [5]: -1.61%
- inhibition [6]: -2.74%
- inhibition [7]: -3.85%
- inhibition [8]: 1.69%
- inhibition [9]: 0.31%
- inhibition [10]: 1.5%
- inhibition [11]: 3.47%
- inhibition [12]: -0.22%
- inhibition [13]: -1.15%
- inhibition [14]: -0.95%
- inhibition [15]: 2.29%
- inhibition [16]: 5.71%
- inhibition [17]: 15.8%
- inhibition [18]: 4.24%
- inhibition [19]: 12.2%
- inhibition [20]: 2.55%

Structure (SMILES): COc1cc2ncn(-c3cc(OCc4ccccc4C(F)(F)F)c(C(N)=O)s3)c2cc1OC
- inhibition [1]: -4.22%
- inhibition [2]: -2.49%
- inhibition [3]: -0.6%
- inhibition [4]: 2.27%
- inhibition [5]: 1.47%
- inhibition [6]: 4.71%
- inhibition [7]: 4.41%
- inhibition [8]: 4.83%
- inhibition [9]: 22.1%
- inhibition [10]: 5.55%
- inhibition [11]: 21.5%
- inhibition [12]: 5.05%
- inhibition [13]: 18.4%
- inhibition [14]: 5.92%
- inhibition [15]: 10.3%
- inhibition [16]: 2.99%
- inhibition [17]: 7.06%
- inhibition [18]: 2.21%
- inhibition [19]: 7.89%
- inhibition [20]: 2.29%

Structure (SMILES): O=C1NC(=O)C(c2ccc(Cl)cc2)=C1Nc1ccc(Cl)c(C(=O)O)c1
- inhibition [1]: -1.43%
- inhibition [2]: -1.2%
- inhibition [3]: -0.41%
- inhibition [4]: -1.23%
- inhibition [5]: -1.83%
- inhibition [6]: -0.48%
- inhibition [7]: -1%
- inhibition [8]: -0.68%
- inhibition [9]: -0.26%
- inhibition [10]: -0.12%
- inhibition [11]: 1.91%
- inhibition [12]: -0.05%
- inhibition [13]: 1.71%
- inhibition [14]: -3.46%
- inhibition [15]: 1.25%
- inhibition [16]: -0.24%
- inhibition [17]: -0.57%
- inhibition [18]: -0.57%
- inhibition [19]: 0.11%
- inhibition [20]: -0.46%
